A selection: hits, their analogues and other compounds. The true share with any hit is near 19%.
IL1B secr inh: inflammasome signaling inhibition, IL-1 beta readout; activity change, % at 57.5 µM; 360,000 compounds, 4.7% hits; THP-1 LPS/ATP IL-1B secretion, AlphaLISA, 16 h; hits give low values; in the data active = activity change below about -50%; inconclusive = mostly about -30% to -49%; note: % is set by controls: 0 for no effect and ±100 for the full control effect
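THP-1 cells pretreated 1 hr with compounds (up to 57.5 uM final), then stimulated with LPS (250 ng/mL final) plus ATP (1.25 mM final); secreted IL-1B measured by AlphaLISA after 16 hr, decreased signal indicating inhibition.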
DT40 TDP1 CPT: DT40-hTDP1 cell growth loss with CPT; chicken DT40 Tdp1-/-;hTDP1 cells + 20 nM CPT, ATP luminescence, 48 h; AID 686979; 420,000 compounds, 12% hits; Potency, µM (series often up to 46.2 µM), inactives show at the highest dose activity change, negative = growth inhibition, actives largely listed as inhibitors; note: potency is the fitted concentration of half-maximal effect; % is set by controls: 0 for no effect and ±100 for the full control effect; nearly all actives have a fitted effect of over 55% in size
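Chicken DT40 Tdp1-/- cells stably complemented with human TDP1 were seeded at 400 cells/well in medium containing 20 nM camptothecin, exposed to pin-transferred compounds, and grown at 37 °C for at least 48 hr. Viability was read as ATP luminescence.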
HepG2 tox: kills HepG2 cells in TGF-b inhibitor counter-screen; HepG2 CAGA-GFP viability, ATP luminescence, 18 h; Potency, µM (top dose mostly 46.1 µM), without a hit: at the highest dose activity change, negative = cytotoxicity, usual class: cytotoxic; 410,000 compounds, 0.76% hits; AID 588856; note: potency is the fitted concentration of half-maximal effect
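CellTiter-Glo luminescence gave cytotoxicity after 18 hours at 37 degrees C. The cells were HepG2 CAGA-GFP in 1% FBS DMEM, stimulated with 500 pg/mL TGF-beta after compound addition. %Activity was normalised to no-cell wells (complete cell-killing) and DMSO (no toxicity), and curves were fitted and classified.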
TDP1 cell noCPT: qHTS for Inhibitors of human tyrosyl-DNA phosphodiesterase 1 (TDP1): qHTS in cells in absence of CPT; 420,000 compounds, 15% hits; DT40 Tdp1-/- hTDP1 cells, no CPT, ATP luminescence, 48 h; Potency, µM (doses to about 46.2 µM), for the others: at the highest dose activity change, negative = growth inhibition, usual class: inhibitors; AID 686978, 2013; note: potency is the fitted concentration of half-maximal effect; % is set by controls: 0 for no effect and ±100 for the full control effect; nearly all actives have a fitted effect of over 55% in size
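No-CPT arm: Tdp1-/-;hTDP1 DT40 cells (400/well) plus compounds, incubated ≥48 hr at 37 °C. Readout CellTiter-Glo luminescence.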
S-ASM inh: inhibitors of human secretory acid sphingomyelinase; P17405; placental ASM, HMU-PC fluorogenic substrate, 60 min; Potency, µM (doses to about 57.5 µM), without a hit: top-dose activity change, negative = inhibition, usual class: inhibitors; 340,000 compounds, 0.006% hits; AID 504937; note: potency is the fitted concentration of half-maximal effect
Target sequence (P17405 47-631 limits assumed): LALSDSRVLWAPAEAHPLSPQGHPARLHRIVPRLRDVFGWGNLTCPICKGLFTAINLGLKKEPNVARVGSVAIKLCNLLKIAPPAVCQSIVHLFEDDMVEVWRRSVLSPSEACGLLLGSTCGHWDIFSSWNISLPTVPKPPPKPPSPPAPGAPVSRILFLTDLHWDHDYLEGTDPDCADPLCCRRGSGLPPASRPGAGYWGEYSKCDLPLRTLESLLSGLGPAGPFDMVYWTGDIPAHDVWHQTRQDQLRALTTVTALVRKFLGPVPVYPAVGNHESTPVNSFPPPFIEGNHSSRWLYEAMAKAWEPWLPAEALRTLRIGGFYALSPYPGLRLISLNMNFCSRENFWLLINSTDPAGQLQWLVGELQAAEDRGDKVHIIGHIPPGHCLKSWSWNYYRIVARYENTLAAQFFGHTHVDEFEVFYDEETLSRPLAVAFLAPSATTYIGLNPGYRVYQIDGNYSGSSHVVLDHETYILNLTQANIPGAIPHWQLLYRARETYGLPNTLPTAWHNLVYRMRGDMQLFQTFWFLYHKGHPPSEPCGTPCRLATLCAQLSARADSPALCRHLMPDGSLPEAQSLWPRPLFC
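qHTS format. ASM enzyme prepared from human placenta hydrolyses the fluorogenic substrate HMU-PC0 (9 uM final) over 60 min at 37 °C after a 10 min compound preincubation.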
TGFb SMAD3 inh: blocks TGF-b signaling; Potency, µM (series often up to 46.1 µM), inactives show at the top dose activity, negative = inhibition, actives largely listed as inhibitors; 410,000 compounds, 1.2% hits; AID 588855; HepG2 CAGA-GFP TGF-b/SMAD3 reporter, GFP fluorescence, 18 h; TGF-beta stimulated, 500 pg/mL final; note: potency is the fitted concentration of half-maximal effect; % is set by controls: 0 for no effect and ±100 for the full control effect; nearly all actives have a fitted effect of over 65% in size
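Inhibition was scored as loss of TGF-beta-induced (500 pg/mL final, 18 hours, 37 degrees C) GFP in HEPG2 cells carrying a CAGA-GFP reporter, in DMEM with 1% FBS. Well GFP was summed per cell; Activity was normalised to unstimulated and stimulated DMSO wells, then concentration-response fitting.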
The depositor's hits bear a star; i = inactive; ? = inconclusive; / = not tested or not shown; ! = not confirmed by another sample. Unless noted, calls come from the whole dose curve; as a rule, active = well fitted curve in the direction sought with a large enough effect; inconclusive = small, poorly fitted or top-dose-only effect, or another doubt; inactive = no such curve, though single readings can be large; an effect the other way counts as inactive or inconclusive.

SMILES | IL1B secr inh | DT40 TDP1 CPT | HepG2 tox | TDP1 cell noCPT | S-ASM inh | TGFb SMAD3 inh
CN(CC(=O)Nc1ccc(F)c(F)c1F)C(=O)C1COc2ccccc2O1 (stereo not given) | 5 | -1% | 1% | -16% | -2% | 6%
O=C1CC2(CCN(C(=O)c3c(F)cccc3F)CC2)Oc2ccccc21 | -8 | -20% | -11% | -23% | 1% | -3%
CC(=O)c1ccc(NC(=S)N2CCCC(C(F)(F)F)C2)cc1 (stereo not given) | 8 | 7% | 2% | -5% | -5% | 5%
COc1ccc(CCNC(=O)Cc2ccc(Cl)cc2)cc1OC | 13 | -1% | 0% | -17% | 1% | -8%
O=C(C1CCC(CNS(=O)(=O)c2cccc3cccnc23)CC1)N1CCc2ccccc21 (stereo not given) | -8 | ? | -29% | 18µM* | -18% | -30%
O=C(c1ccco1)N1CCC2(CC1)CN(C(c1ccccc1)c1ccccc1)C2 | / | ? | / | 15µM* | / | /
CC1(C)Cc2c(C#N)c(NCCO)nc(-c3ccco3)c2CO1 | / | -22% | -35% | ? | i | ?
Nc1cc([N+](=O)[O-])ccc1OCc1ccccc1 | 7 | 18µM* | -4% | ? | -6% | -9%
O=C(Cc1cccc(NC(=O)C2CCCN(C(=O)c3ccccc3)C2)c1)Nc1ccc(C(=O)N2CCCCC2)cc1 (stereo not given) | -5 | 6% | -7% | -15% | -4% | -3%
COc1ccc2nc(Nc3ccccc3OC)sc2c1 | -8 | ? | -20% | 21µM* | -2% | -4%
CC(=O)Nc1ccc(NC(=O)CSCc2ccccc2Cl)cc1 | -2 | 3% | -53% | -25% | -3% | 0%
CCN(CC)S(=O)(=O)c1cccc(-c2nnc(SCC(=O)c3cc(C)n(C4CC4)c3C)o2)c1 | 6 | ? | 3% | 16µM* | -3% | -4%
C[C@H](CO)N1C[C@H](C)[C@@H](CN(C)Cc2ccc3c(c2)OCO3)Oc2c(NC(=O)Cc3ccccc3)cccc2C1=O | -18 | 23µM* | 0% | 21µM* | -6% | ?
CCC(=O)N1CCc2cc(Br)cc(S(=O)(=O)CCC(=O)NCc3ccc(C)cc3)c21 | / | 1% | 0% | 0% | / | -12%
COCCNC(=O)CSc1n[nH]c(=O)n1CCc1ccccc1 | 61 | 5% | 2% | -1% | 0% | 0%
Cc1cccc(OCC(=O)NC2CCCc3ccccc32)c1C (stereo not given) | 25 | ? | -19% | 16µM* | -3% | ?
CS(=O)(=O)c1ccc(-c2sc3cc4c(cc3c2C(=O)NN2CCOCC2)OCO4)cc1 | 6 | ? | 50% | -20% | 102% | 3%
Cc1ccc(-c2nn(-c3ccc(F)cc3)cc2C(=O)N2CCN(C3CCS(=O)(=O)C3)CC2)cc1 (stereo not given) | -10 | -12% | -23% | -26% | 0% | -10%
CC(=O)NCCc1nc2ccccc2n1CCOc1ccc(C)cc1 | 16 | ? | -1% | ? | 2% | -3%
CCOc1cc(CNc2ccc3c(c2)OCCO3)cc(Br)c1OCC | -11 | 2.6µM* | -12% | 0.82µM* | -20% | ?
C/C(=N/O)c1ccc2c(c1)OCCOCCOc1cc(/C(C)=N/O)ccc1OCCOCCO2 | -19 | ? | 8% | 16µM* | -1% | -3%
COc1ccc(COc2cccc3ccc(C)nc23)cc1F | -2 | 5% | -2% | -30% | 27% | -5%
CSc1cccc(NC(=O)c2ccc3c(c2)CCCN3S(C)(=O)=O)c1 | / | 16µM* | -29% | ? | / | 0%
O=C(CN1C(=O)C2CCCCN2c2ccc(C(=O)N3CCCC3)cc21)NCc1ccccc1 (stereo not given) | / | -29% | -18% | ? | / | -5%

Assay outcomes (PubChem BioAssay)
